Screens deposited in PubChem by several laboratories.
tim10-1 inh: growth inhibitors of tim10-1 mutant yeast; S. cerevisiae tim10-1 ts strain growth, BacTiter-Glo, 24 h; inhibition, % at 20 µM; hit rate 2.2% among 330,000; AID 463190;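 active means inhibition of at least 40%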;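 further: mutant grown at 25 °C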
NALP3 yeast inh: blocks the NALP3 inflammasome reconstituted in yeast; Yeast reconstituted NLRP3/ASC/caspase-1, beta-gal luminescence, 24 h; inhibition, % at 10 µM; hit rate 0.39% among 330,000;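 active means inhibition of 50% or more; inactive means inhibition below 50%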
SKKanGAS inh: blocks kanamycin growth of S. pyogenes SKKanGAS strain; AID 1662; inhibition, % at 7.5 µM; BacTiter-Glo, 6 h; hit rate 1.3% among 300,000;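 active means mean replicate score, as percent of positive control median, at least 50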;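 further: strain carries kanamycin resistance gene driven by streptokinase promoter and grows in 40 µg/ml kanamycin; loss of luminescence reflects streptokinase promoter inhibition or plain growth inhibition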
TIM10 inh: inhibits growth of TIM10 yeast strain; S. cerevisiae TIM10 strain growth, BacTiter-Glo luminescence, 24 h; inhibition, % at 10 µM; hit rate 1.4% among 330,000;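 active means inhibition of 40% or more at the single tested concentration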;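 further: wild-type TIM10 isogenic control strain grown at permissive 25 °C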
PfHsp90 set2: growth inhibition of yeast expressing Plasmodium Hsp90; S. cerevisiae expressing PfHsp90, BacTiter-Glo ATP, 48 h; yeast lacking PDR1 and PDR3 efflux regulators; inhibition, % at 9.4 µM; hit rate 0.32% among 310,000;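 active means every replicate shows inhibition above about 80%, whatever the replicate mean, limit read from the data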
tim23-1 inh: inhibits growth of tim23-1 mutant yeast; S. cerevisiae tim23-1 growth, BacTiter-Glo luminescence, 24 h; inhibition, % at 20 µM; hit rate 1.3% among 330,000; AID 463212;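 active means growth inhibition of the mutant yeast at or above 50%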;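 further: temperature-sensitive mutant grown at 25 °C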
tim10-1 conf: tim10-1 yeast growth inhibition, confirmed. shares compounds with tim10-1 inh. S. cerevisiae tim10-1 ts strain growth, BacTiter-Glo, 24 h. inhibition, % at 20 µM. hit rate 56% among 7,400;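 active means inhibition of yeast growth at or above a set limit in either of two repeat tests at 20 µM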;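 further: tim10-1 mutant grown at permissive 25 °C to find synthetic lethal compounds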
TIM10 conf: TIM10 yeast growth inhibition, confirmed; shares compounds with TIM10 inh; hit rate 63% among 4,600; S. cerevisiae tim10 strain growth, BacTiter-Glo luminescence, 24 h; inhibition, % at 10 µM;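 active means inhibition of yeast growth at or above a set limit in either of two replicates at 10 µM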; further: this counterscreen used the strain with wild-type TIM10
tim23-1 conf: confirmation of tim23-1 mutant yeast growth inhibitors; shares compounds with tim23-1 inh; S. cerevisiae tim23-1 growth, BacTiter-Glo luminescence, 24 h; inhibition, % at 20 µM; hit rate 83% among 4,400; AID 463218;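 active means inhibition above about 39% in either of two replicate wells at 20 µM, limit read from the data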;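 further: temperature-sensitive tim23-1 mutant grown at 25 °C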
A number is an active result; . = inactive; / = no result shown. The list is not random: actives were taken first. Their share in the collection is about 4.5%.

SMILES	tim10-1 inh	NALP3 yeast inh	SKKanGAS inh	TIM10 inh	PfHsp90 set2	tim23-1 inh	tim10-1 conf	TIM10 conf	tim23-1 conf
COc1ccc(/C=C/c2nnc(NC(=O)C(C)(C)C)s2)cc1	41	.	.	.	.	52	31	/	46
CC(=O)Nc1sc(NC(=O)c2ccc(Cl)cc2)nc1-c1cccs1	.	.	.	.	.	.	/	/	/
Cc1ccc(S(=O)(=O)CNC(=S)c2ccc3ccccc3c2)cc1	43	.	62	.	.	53	.	/	50
CNC(=O)c1c(NC(=O)CCS(=O)(=O)c2ccc(Cl)cc2)sc2c1CCN(C(=O)OC)C2	.	.	.	.	.	.	/	/	/
COc1ccc(/C(N)=N/OC(=O)c2cccc([N+](=O)[O-])c2)cc1	42.1	.	.	.	.	66.2	54.0	/	73.9
CC1Cc2ccccc2N1C(=O)CCn1cccn1 (centres undefined)	.	.	.	.	.	.	/	/	/
O=[N+]([O-])c1cccc(S(=O)(=O)N2CCN(S(=O)(=O)N3CCCCCC3)CC2)c1	.	.	.	.	.	.	/	/	/
O=C1c2ccccc2-c2n[nH]c3cccc1c23	59.1	.	/	.	.	67.5	.	/	66.8
CCN(C(=O)CSc1nnc(C2CC2)n1-c1ccccc1)C1CCS(=O)(=O)C1 (centres undefined)	.	.	/	.	.	.	/	/	/
C=CCSc1nnc(CCc2ccccc2)n1N	.	.	/	.	.	.	/	/	/
COc1ccc(/C=N/Nc2cc(N3CCCC3)nc(N3CCCC3)n2)cc1	45	.	.	.	.	68	.	/	44
CCCCNC(=O)/C(C#N)=C/c1ccc(C(=O)OC)cc1	.	.	.	.	.	.	/	/	/
CCOc1cc(/C=N/N=C/c2ccc(O)c(OCC)c2)ccc1O	.	.	.	.	.	.	/	/	/
COc1ccc(-c2csc3ncn(-c4ccc(C)cc4)c(=O)c23)cc1OC	.	.	.	.	.	.	/	/	/
CCNC(=O)O/N=C(\C)c1sc(-c2ccc(Cl)cc2)nc1C	60	.	.	.	.	57	54	/	64
N/C(=N\OC(=O)c1cccc(Br)c1)c1ccccc1	66	.	.	83	.	83	58	86	73
O=C(Nc1cccnc1)c1ccc([N+](=O)[O-])o1	.	.	.	.	.	.	/	/	/
O=C(/C=C/c1ccc(F)cc1)c1cc(Br)ccc1O	45	.	.	53	.	50	71	70	.
CCOC(=O)C1=C(C)NC(C)=C(C(=O)OCC)C1C(=O)OCC(=O)NCc1ccco1	.	.	/	.	.	.	/	/	/
CCN1CCN(CCCNC(=O)c2ccc(/C=C3/Sc4ccccc4N(Cc4ccccc4F)C3=O)cc2)CC1	.	.	.	.	.	.	/	/	/
C=CCNC(=O)/C(C#N)=C/c1ccccc1[N+](=O)[O-]	46	.	.	50	.	56	48	.	46
COc1cccc(/C(C)=N/NS(=O)(=O)c2ccc(Cl)cc2)c1	.	.	.	.	.	.	/	/	/
CCn1cc(C(=O)O)c(=O)c2cc(F)c(N/N=C/c3ccccc3)cc21	.	.	.	.	.	.	/	/	/
C[C@H](CO)N1C[C@H](C)[C@@H](CN(C)Cc2ccncc2)Oc2c(NC(=O)C3CC3)cccc2C1=O	.	.	/	.	.	.	/	/	/
COC(=O)c1ccccc1NC(=S)NC(=O)c1ccc2c(c1)OCO2	63	.	.	62	.	72	41	45	39
SMILES	tim10-1 inh	NALP3 yeast inh	SKKanGAS inh	TIM10 inh	PfHsp90 set2	tim23-1 inh	tim10-1 conf	TIM10 conf	tim23-1 conf
CCc1nn(CCCC(=O)NCc2ccccc2Br)c(=O)c2cc3occc3n12	43	.	59	.	.	50	.	/	54
O=S(=O)(c1cccc(-c2nc3ccccc3s2)c1)N1CCOCC1	41	.	.	43	/	53	40	30	40
O=C1/C(=C\c2ccncc2)CCc2ccccc21	65	.	.	60	.	72	62	62	.
COc1ccc(OC)c(C2C(C#N)=C(N)Oc3c2c(C)nn3-c2cccc(Cl)c2)c1 (centres undefined)	46	.	.	44	/	51	.	.	50
Fc1ccc(NC(=S)Nc2cccc3ccccc23)cc1	43	.	.	.	.	52	.	/	45
O=c1oc(-c2ccco2)nc2sc3c(c12)CCCC3	46	.	.	47	.	54	31	43	42
COc1cccc(OCC(O)CN2CCN(c3ccccn3)CC2)c1 (centres undefined)	.	.	.	.	.	.	/	/	/
Oc1ccc(NC(=S)N=Nc2c(O)[nH]c3ccc(Br)cc23)cc1	.	.	.	.	.	.	/	/	/
Cc1ccc(C)c(S(=O)(=O)N2CCCC2CNC(=O)C(=O)NC2CCCC2)c1 (centres undefined)	.	.	.	.	/	.	/	/	/
N#C/C(=C/c1ccccc1[N+](=O)[O-])C(=O)NCc1ccco1	52	.	.	60	.	60	45	.	54
COc1ccccc1CNC(=O)c1ccc(-c2ccccc2C(F)(F)F)o1	.	.	.	.	.	.	/	/	/
Nc1ncnc2c1ncn2[C@@H]1O[C@H](COP(=O)(O)OP(=O)(O)OP(=O)(O)O)[C@@H](O)[C@H]1O	84	.	/	70	88	84	80	68	87
CCOCCCNC(=O)/C(C#N)=C/c1ccc([N+](=O)[O-])o1	84	.	.	68	.	75	79	94	74
N#C/C(=C\c1ccccc1[N+](=O)[O-])C(=O)NCc1ccccc1	49	.	.	46	.	71	54	51	74
CC(C)c1nc(SCC(=O)Nc2cccc3ccccc23)n[nH]1	.	.	/	.	.	.	/	/	/
COC(=O)c1ccccc1NC(=S)NC(=O)c1ccccc1C	71	.	.	70	/	59	65	69	.
Clc1cccc(N/N=C(\Cc2nc3ccccc3[nH]2)c2ccccc2)c1	40	.	91	56	.	64	.	.	.
COc1ccc([N+](=O)[O-])cc1NC(=S)Nc1ccccc1	.	.	.	.	.	.	/	/	/
CC(C)OC(=O)CSc1nc2cccnc2n1C1CCCCC1	.	.	.	.	.	.	.	/	/
O=C1C(c2ccccc2)=[N+]([O-])c2ccccc21	58	.	.	55	.	61	47	53	.
O=C(c1ccncc1)N1CCN(S(=O)(=O)c2ccccc2F)CC1	.	.	/	.	/	.	/	/	/
CCc1nnc(NC(=O)COc2ccc([N+](=O)[O-])cc2)s1	.	.	.	.	.	.	/	/	/
